In all, about 81,000 sequences were measured (“one-hybrid fitness for binding NBS DNA”: median about -0.1, highest 2% from about 0.36 on). Shown is part of a subset that was picked to be rich in the highest values.
B1: Caulobacter ParB omega fusion; a variant is named by its letters at X, in order, B8GW30 (parent)
chain: MESVVVGEPGMSEGRRGLGRGLSALLGEVDAAPAQAPGEQLGGSREAPIEILQRNPDQPRRTFREEDLEDLSNSIREKGVLQPILVRPSPDTAGEYQIVAGERAWRAAQRAGLKTVPIMVRELDDLAVLEIGIIENVQRADLNVLEEALSYKVLMEKFERTQENIAQTIGKSXSHVANXMRLLXLPDEVQSYLVSGELTAXHARAIAAAADPVALAKQIIEGGLSVRETEALARKAPNLSAGKSKGGRPPRVKDTDTQALESDLSSVLGLDVSIDHRGSTGTLTITYATLEQLDDLCNRLTRGI

Variants of: B1
Assay: one-hybrid fitness for binding NBS DNA (the Noc-binding site; scaled: cognate 1, non-cognate 0); higher = stronger binding
Conditions: with NBS DNA site
Method in brief: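 Bacterial one-hybrid selection in E. coli USO rpoZ- hisB- pyrF- with a HIS3 reporter carrying the site 19 bp from the promoter, screening Caulobacter ParB libraries with four specificity codons randomised (NNS). Cells grew 48 hours at 37°C on M9-minus-histidine plus 0.1 mM IPTG and 5 mM 3-AT. Plasmids before and after selection were Illumina-sequenced, three replicate libraries pooled, and variants under 10 reads dropped. Fitness is the log change in variant-to-wild-type read ratio, rescaled to cognate 1, non-cognate 0.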

Row | Variant | one-hybrid fitness for binding NBS DNA
1 | NTKL | ≤ 0.2
2 | YMTV | ≤ 0.2
3 | HSGS | ≤ 0.2
4 | THQS | ≤ 0.2
5 | HCNT | ≤ 0.2
6 | MGAT | ≤ 0.2
7 | QAHT | 0.414
8 | QSHT | 0.429
9 | QAHC | ≤ 0.2
10 | QHHY | ≤ 0.2
11 | QHHT | 0.419
12 | QNHT | ≤ 0.2
13 | QAHF | ≤ 0.2
14 | QHHK | ≤ 0.2
15 | QWHT | ≤ 0.2
16 | PYTI | ≤ 0.2
17 | TEKH | ≤ 0.2
18 | AHRE | ≤ 0.2
19 | QKNC | 0.201
20 | QKNR | 0.747
21 | QKDF | ≤ 0.2

Row | Variant | one-hybrid fitness for binding NBS DNA
22 | QKNF | ≤ 0.2
23 | QKDR | 0.425
24 | SPCS | ≤ 0.2
25 | VPAP | ≤ 0.2
26 | YAMK | ≤ 0.2
27 | GQTK | ≤ 0.2
28 | INGE | ≤ 0.2
29 | QVRS | 0.482
30 | QVNR | 0.465
31 | QVND | ≤ 0.2
32 | QVNS | 0.377
33 | QVDR | ≤ 0.2
34 | QVQR | 0.368
35 | QVNN | ≤ 0.2
36 | QVQN | ≤ 0.2
37 | QVYS | 0.202
38 | QVRD | ≤ 0.2
39 | QVQS | ≤ 0.2
40 | QVDS | ≤ 0.2
41 | SVQD | ≤ 0.2
42 | CSRY | ≤ 0.2

Row | Variant | one-hybrid fitness for binding NBS DNA
43 | EQAR | ≤ 0.2
44 | RYPY | ≤ 0.2
45 | WMPP | ≤ 0.2
46 | AHEF | ≤ 0.2
47 | GQCW | ≤ 0.2
48 | EIHG | ≤ 0.2
49 | GPST | ≤ 0.2
50 | VMSA | ≤ 0.2
51 | LYRR | ≤ 0.2
52 | GDTA | ≤ 0.2
53 | QVAR | 0.384
54 | QVRR | 0.77
55 | QVGP | ≤ 0.2
56 | QVLR | 0.305
57 | QVSR | 0.38
58 | QVYR | 0.306
59 | QVSD | ≤ 0.2
60 | QVFR | 0.302
61 | QVGR | 0.426
62 | QVGD | ≤ 0.2
63 | QVSN | ≤ 0.2

Row | Variant | one-hybrid fitness for binding NBS DNA
64 | QVAH | ≤ 0.2
65 | GHLS | ≤ 0.2
66 | CPPV | ≤ 0.2
67 | SSGL | ≤ 0.2
68 | QAQG | ≤ 0.2
69 | VSSH | ≤ 0.2
70 | ELVL | ≤ 0.2
71 | DGRA | ≤ 0.2
72 | PHAM | ≤ 0.2
73 | TTRG | ≤ 0.2
74 | QVKG | ≤ 0.2
75 | QVHR | 0.436
76 | QVVR | 0.285
77 | QVHD | ≤ 0.2
78 | QVKR | 0.786
79 | QVHN | ≤ 0.2
80 | SFPV | ≤ 0.2
81 | PNKV | ≤ 0.2
82 | CGYT | ≤ 0.2
83 | FDPN | ≤ 0.2
84 | SLHW | ≤ 0.2

From a collection of fitness landscapes (doi:10.1016/j.celrep.2020.107928)
